Reference: PubChem BioAssay (NCATS)
Results filed as inconclusive are left out. The source made the active and inactive calls. The call rests on the fitted dose curve; in most records, active means well fitted curve in the direction sought with a large enough effect; inconclusive means small, poorly fitted or top-dose-only effect, or another doubt; inactive means no such curve, though single readings can be large; an effect the other way counts as inactive or inconclusive.

Columns and labels:
[1] = biological target: Rap guanine nucleotide exchange factor 3 (Homo sapiens) (UniProt O95398); assay: Confirmatory qHTS for antagonist of cAMP-regulated guanine nucleotide exchange factor 3 (EPAC1) (AID 1645880); further: nearly all actives have a fitted effect of over 55% in size; further: potency means the concentration at half of the fitted maximal effect
Outline: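 Released BODIPY-GDP fluoresces less than Rap1-bound BODIPY-GDP; the signal is followed at 480/540 nm at 5-min intervals over 30 min, after 5 min at room temperature. Reactions contain 100 nM EPAC1, 250 nM RAP1B-BODIPY-GDP and 50 uM GDP; results are normalized to ATA and DMSO.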

[2] = biological target: Rap guanine nucleotide exchange factor 3 (Homo sapiens) (UniProt O95398); assay: Confirmatory qHTS for agonist of cAMP-regulated guanine nucleotide exchange factor 3 (EPAC1) (AID 1645881);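 further: EPAC1 catalysed release of BODIPY-GDP from Rap1B seen as fluorescence loss; 100% = effect of cAMP agonist control; nearly all actives have a fitted effect of over 75% in size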
[3] = biological target: Rap guanine nucleotide exchange factor 4 (Homo sapiens) (UniProt Q8WZA2); assay: Confirmatory qHTS for agonist of cAMP-regulated guanine nucleotide exchange factor 4 (EPAC2) (AID 1645884);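 further: nucleotide exchange releases bodipy-GDP from Rap1 and this lowers its fluorescence; on the % scale 0 is the no-effect control and ±100 the full control effect; nearly all actives have a fitted effect of over 65% in size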
[4] = biological target: Rap guanine nucleotide exchange factor 4 (Homo sapiens) (UniProt Q8WZA2); assay: Confirmatory qHTS for antagonist of cAMP-regulated guanine nucleotide exchange factor 4 (EPAC2) (AID 1645885); further: nearly all actives have a fitted effect of over 25% in size; further: potency means the concentration at half of the fitted maximal effect; on activity change, negative = inhibition: on the % scale 0 is the no-effect control and ±100 the full control effect
[5] = biological target: Rap guanine nucleotide exchange factor 3 (Homo sapiens) (UniProt O95398); assay: Counterscreen qHTS for antagonist of cAMP-regulated guanine nucleotide exchange factor 3 (EPAC1) (AID 1645888); further: % of control where 0% means no effect
Outline: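 Measured: fluorescence of BODIPY-GDP bound to Rap1B, which falls as exchange proceeds. Conditions include 50 uM competing GDP, 5 and 30 min reads, and a later cAMP challenge for antagonist detection.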

Rap guanine nucleotide exchange factor 3 (Homo sapiens), sequence (O95398 whole entry, looked up): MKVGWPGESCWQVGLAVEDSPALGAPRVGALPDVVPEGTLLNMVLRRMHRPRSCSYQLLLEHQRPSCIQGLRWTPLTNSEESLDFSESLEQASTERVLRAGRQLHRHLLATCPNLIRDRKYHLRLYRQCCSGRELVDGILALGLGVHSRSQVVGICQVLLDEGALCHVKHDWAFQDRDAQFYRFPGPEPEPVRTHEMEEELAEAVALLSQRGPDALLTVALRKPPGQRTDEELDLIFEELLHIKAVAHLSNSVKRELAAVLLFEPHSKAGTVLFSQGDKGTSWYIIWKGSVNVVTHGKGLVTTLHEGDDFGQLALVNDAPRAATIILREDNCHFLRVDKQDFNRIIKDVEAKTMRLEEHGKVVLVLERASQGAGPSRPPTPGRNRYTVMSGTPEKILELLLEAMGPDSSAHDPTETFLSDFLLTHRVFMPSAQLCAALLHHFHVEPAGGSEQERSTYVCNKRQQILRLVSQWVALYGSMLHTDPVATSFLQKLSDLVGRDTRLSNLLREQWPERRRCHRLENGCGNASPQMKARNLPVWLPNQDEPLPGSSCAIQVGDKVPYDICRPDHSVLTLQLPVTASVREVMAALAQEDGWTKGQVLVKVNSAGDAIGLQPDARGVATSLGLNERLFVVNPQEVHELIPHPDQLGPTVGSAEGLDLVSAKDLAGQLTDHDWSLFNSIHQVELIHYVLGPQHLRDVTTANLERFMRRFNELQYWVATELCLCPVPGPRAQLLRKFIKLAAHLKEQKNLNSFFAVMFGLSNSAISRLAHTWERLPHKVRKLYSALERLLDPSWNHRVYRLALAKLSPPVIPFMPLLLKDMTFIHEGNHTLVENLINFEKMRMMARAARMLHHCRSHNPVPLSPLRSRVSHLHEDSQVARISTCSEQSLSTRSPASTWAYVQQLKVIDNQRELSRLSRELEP
Rap guanine nucleotide exchange factor 4 (Homo sapiens), sequence (Q8WZA2 whole entry, looked up): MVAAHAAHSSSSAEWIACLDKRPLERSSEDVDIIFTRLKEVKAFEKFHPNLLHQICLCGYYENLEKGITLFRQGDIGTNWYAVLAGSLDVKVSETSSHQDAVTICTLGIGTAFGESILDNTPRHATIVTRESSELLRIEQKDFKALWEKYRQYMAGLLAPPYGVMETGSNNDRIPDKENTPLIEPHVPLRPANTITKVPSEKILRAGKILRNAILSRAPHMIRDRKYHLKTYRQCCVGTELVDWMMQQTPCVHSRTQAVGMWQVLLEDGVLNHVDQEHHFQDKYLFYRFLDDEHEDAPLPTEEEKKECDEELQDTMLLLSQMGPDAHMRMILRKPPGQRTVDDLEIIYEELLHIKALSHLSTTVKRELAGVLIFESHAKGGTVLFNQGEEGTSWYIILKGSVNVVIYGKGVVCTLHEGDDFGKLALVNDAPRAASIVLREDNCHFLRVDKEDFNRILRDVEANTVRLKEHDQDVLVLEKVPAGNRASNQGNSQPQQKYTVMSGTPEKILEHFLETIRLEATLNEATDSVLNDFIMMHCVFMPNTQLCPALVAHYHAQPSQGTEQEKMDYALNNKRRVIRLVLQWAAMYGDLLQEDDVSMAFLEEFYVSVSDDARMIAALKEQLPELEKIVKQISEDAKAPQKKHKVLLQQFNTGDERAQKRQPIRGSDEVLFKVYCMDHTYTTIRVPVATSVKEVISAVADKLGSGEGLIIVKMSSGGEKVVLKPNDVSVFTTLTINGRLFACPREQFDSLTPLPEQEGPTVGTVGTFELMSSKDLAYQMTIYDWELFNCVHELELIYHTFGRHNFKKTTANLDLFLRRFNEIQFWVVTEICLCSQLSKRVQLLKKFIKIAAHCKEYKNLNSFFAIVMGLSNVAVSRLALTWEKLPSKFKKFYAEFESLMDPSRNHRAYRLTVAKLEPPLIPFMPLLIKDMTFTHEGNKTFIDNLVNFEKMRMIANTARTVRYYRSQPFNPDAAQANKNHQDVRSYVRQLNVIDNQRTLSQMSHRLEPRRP

Cc1ccccc1S(=O)(=O)N1C(c2ccc(Cl)c(Cl)c2)CC=C(C(=O)O)C1c1cccc(Br)c1 (stereo not given)
active: Potency [1] 75.7 µM
inactive: Potency [2] | Potency [3] | Potency [4] | Potency [5]

CCn1c2ccccc2c2cc(NC(=O)CSc3nnc(-c4cccc(C)c4)o3)ccc21
inactive: Potency [1] | Potency [2] | activation [3] 3.98% [at 17.1 µM, percent relative to cAMP agonist control] | Potency [4] | activity change, negative = inhibition [5] 9.03% [at 30.8 µM]

COc1cc(C)cc(C(=O)C=Cc2ccccc2)c1O
inactive: Potency [1] | Potency [2] | activation [3] 3.76% [at 17.1 µM, percent relative to cAMP agonist control] | Potency [4] | activity change, negative = inhibition [5] 12.7% [at 30.8 µM]

CCOc1ccc2nc(NC(=O)CSc3nc(-c4ccccc4)c(C#N)c(=O)[nH]3)sc2c1
active: Potency [1] 56.2 µM
inactive: Potency [2] | activation [3] 2.22% [at 17.1 µM, percent relative to cAMP agonist control] | Potency [4] | activity change, negative = inhibition [5] -3.89% [at 30.8 µM]

CCCCN(C(=O)CSCC(=O)Nc1ccc(C)cc1)c1c(N)n(CCCC)c(=O)[nH]c1=O
inactive: Potency [1] | Potency [2] | activation [3] 4% [at 17.1 µM, percent relative to cAMP agonist control] | Potency [4] | activity change, negative = inhibition [5] -21.2% [at 30.8 µM]

Cc1nn(-c2ccccc2)c(N2CCCC2)c1/C=C1\N=C(c2ccc(OC(C)C)cc2)OC1=O
inactive: Potency [1] | Potency [2] | Potency [3] | Potency [4] | Potency [5]

CC1CC1c1ccc(/C=C(\C#N)C(=O)Nc2ccccc2Cl)o1 (stereo not given)
inactive: Potency [1] | Potency [2] | activation [3] 3.85% [at 17.1 µM, percent relative to cAMP agonist control] | Potency [4] | activity change, negative = inhibition [5] -9.3% [at 30.8 µM]

CC(CCc1ccccc1)NC(=O)C1CCN(C(=O)c2sccc2-n2cccc2)CC1 (stereo not given)
inactive: Potency [1] | Potency [2] | Potency [3] | Potency [4] | Potency [5]

COc1ccc2oc(C(=O)CCC(=O)O)c(N)c2c1
inactive: Potency [1] | Potency [2] | activation [3] 0% [at 17.1 µM, percent relative to cAMP agonist control] | Potency [4] | activity change, negative = inhibition [5] 3.66% [at 30.8 µM]

CCCN1C(=O)c2[nH]nc(-c3ccccc3)c2C1c1cccc(O)c1 (stereo not given)
inactive: Potency [1] | Potency [2] | Potency [3] | Potency [4] | Potency [5]

Cc1ccc(S(=O)(=O)N2CCN(CC(=O)Nc3ccccc3C(=O)NC3CC3)CC2)cc1
inactive: Potency [1] | Potency [2] | activation [3] 6.96% [at 17.1 µM, percent relative to cAMP agonist control] | Potency [4] | activity change, negative = inhibition [5] -3.04% [at 30.8 µM]

CCOc1ccc(-n2c(=O)[nH]cc(C(=O)Nc3ccc(OC)c(OC)c3)c2=O)cc1
inactive: Potency [1] | Potency [2] | Potency [3] | Potency [4] | Potency [5]

Clc1ccc2nc(C3CCCCC3)c(CC3CCCCC3)n2c1
inactive: Potency [1] | Potency [2] | activation [3] -3.07% [at 17.1 µM, percent relative to cAMP agonist control] | Potency [4] | activity change, negative = inhibition [5] -0.327% [at 30.8 µM]

C=CCn1c(SCC(=O)Nc2sccc2C(N)=O)nc2sc(CC)cc2c1=O
inactive: Potency [1] | Potency [2] | activation [3] 6.26% [at 17.1 µM, percent relative to cAMP agonist control] | Potency [4] | activity change, negative = inhibition [5] -8.95% [at 30.8 µM]

CCc1nc2c(OCc3ccc(Cl)cc3)cccn2c1N(C)C(=O)c1ccccc1F
inactive: Potency [1] | Potency [2] | activation [3] 3.03% [at 17.1 µM, percent relative to cAMP agonist control] | Potency [4] | activity change, negative = inhibition [5] -10.9% [at 30.8 µM]

COc1cccc(CNC(=O)CCC(=O)N2CC(C)Sc3ccccc32)c1 (stereo not given)
inactive: Potency [1] | Potency [2] | Potency [3] | Potency [4] | Potency [5]

Cc1ccc(N(CCC#N)C(=O)COC(=O)c2ccccc2SCC(=O)N2CCCC2)cc1
inactive: Potency [1] | Potency [2] | Potency [3] | Potency [4] | Potency [5]

Cc1ccc(N2C(=O)c3ccccc3C2C(=O)c2ccc(O)cc2O)cc1 (stereo not given)
inactive: Potency [1] | Potency [2] | Potency [3] | Potency [4] | Potency [5]

COc1ccc(C2=Cc3ccccc3C(CC(=O)C3CC3)N2c2ccc(C#CCCO)cc2)cc1 (stereo not given)
inactive: Potency [1] | Potency [2] | activation [3] 14.6% [at 17.1 µM, percent relative to cAMP agonist control] | Potency [4] | activity change, negative = inhibition [5] -1.57% [at 30.8 µM]

COc1ccc(-c2cc(OC(=O)c3ccc(Cl)cc3)c3c(C)oc(C)c3c(=O)c2)cc1
active: Potency [1] 75.7 µM
inactive: Potency [2] | Potency [3] | Potency [4] | Potency [5]

CCOC(=O)CSc1nc(C)c2cc(C)c(C)cc2n1
inactive: Potency [1] | Potency [2] | Potency [3] | Potency [4] | Potency [5]

CCCn1c(CN2CCN(C(=O)c3ccco3)CC2)nc2c1c(=O)n(C)c(=O)n2C
active: Potency [4] 10.7 µM
inactive: Potency [1] | Potency [2] | Potency [3] | Potency [5]

COc1ncc(-c2c(-c3ccccc3OC)sc3ccccc23)cn1
inactive: Potency [1] | Potency [2] | activation [3] -3.13% [at 17.1 µM, percent relative to cAMP agonist control] | Potency [4] | activity change, negative = inhibition [5] -4.66% [at 30.8 µM]

CCN(CC(=O)Nc1ccccc1C(F)(F)F)C(=O)c1cc2c(s1)CCCCC2
inactive: Potency [1] | Potency [2] | Potency [3] | Potency [4] | Potency [5]
